Among the data in PubChem BioAssay (Tox21) are Potency and outcome values, retold here.

SMILES strings stand for the structures. Values without a mark were called inactive. Results filed as inconclusive are left out. Calls of active or inactive are those of the source. Unless noted, calls come from the whole dose curve.

A short description of assay [1]: qHTS assay to identify small molecule antagonists of the sonic hedgehog signaling (Shh) pathway (AID 1259369). Note: nearly all actives have a fitted effect of over 45% in size. Note: potency is the fitted concentration of half-maximal effect. The gist of the method:
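Screening used 3T3Gli1-Luc cells at 2,000 per well, compounds delivered in DMSO, and conditioned medium as agonist stimulus; plates incubated 24hr at 37 C and 5% CO2 before a 30min luciferase step.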
For orientation: In qHTS, concentration-response curves come from the screen itself.

The target in assay [2] is Estrogen receptor beta (Homo sapiens) (UniProt Q92731). As to the kind of experiment: qHTS assay to identify small molecule agonists of the estrogen receptor beta (ER-beta) signaling pathway (AID 1259377; active = well fitted activation curve with a large enough effect in the signal ratio in the repeat runs, not every such curve was filed as active; the % refers to the signal ratio). The gist of the method:
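ER-beta-UAS-bla HEK293T cells in medium with 2% charcoal-stripped FBS were exposed to compounds for 16 h at 37C. Beta-lactamase reporter activity was read as fluorescence after 2 h with LiveBLAzer B/G FRET substrate at room temperature.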

The target is the same in assay [3]. As to the kind of experiment: qHTS assay to identify small molecule antagonists of the estrogen receptor beta (ER-beta) signaling pathway (AID 1259378; active = well fitted inhibition curve with a large enough effect in the signal ratio in the repeat runs, not every such curve was filed as active; the % refers to the signal ratio). The gist of the method: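 ER-beta-UAS-bla HEK293T cells in 2% charcoal-stripped FBS medium treated with compound plus 1nM final 17-beta-estradiol for 16 hr at 37C. Beta-lactamase reporter read by FRET substrate fluorescence after 2 hours at room temperature.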

Assay [4] in a line: qHTS assay to identify small molecule agonists of the estrogen receptor beta (ER-beta) signaling pathway - cell viability counter screen (AID 1259380; active = well fitted curve in the direction sought with a large enough effect in the repeat runs; an effect the other way counts as inactive or inconclusive; note: nearly all actives have a fitted effect of over 30% in size). The gist of the method:
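Viability of ER-beta-UAS-bla HEK293T cells was determined by CellTiter-Glo luminescence following 16 hr treatment with test compounds at 37C.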

The nature of assay [5]: qHTS assay to identify small molecule agonists or antagonists of the thyroid stimulating hormone receptor (TSHR) signaling pathway - wild type cell line counter screen (AID 1259384). Put shortly: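 Wild-type Hek293 cells, 800/well, 18 h at 37C, then compound with Ro20-1724 for 30 min RT. cAMP by HTRF (cAMP-d2/anti-cAMP cryptate), 1 h RT, fluorescence read. 15 concentrations, triplicates.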

The nature of assay [6]: qHTS assay to identify small molecule agonists of the estrogen receptor alpha (ER-alpha) signaling pathway in the presence of an antagonist - cell viability counter screen (AID 1259386; active = well fitted curve in the direction sought with a large enough effect in the repeat runs; an effect the other way counts as inactive or inconclusive;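 note: series mostly up to about 92 µM; cells exposed to compounds for 22 h at 37 °C before the viability read; nearly all actives have a fitted effect of over 30% in size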). Put shortly: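 Fluorescent CellTiter-Fluor viability signal from VM7Luc4E2 cells, with the reagent added during the final hour of a 22hr compound exposure at 37C in the presence of 10.0nM ICI-182,780.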

In assay [7] the target is Progesterone receptor (Homo sapiens) (UniProt P06401). Briefly: qHTS assay to identify small molecule antagonists of the progesterone receptor (PR) signaling pathway (AID 1346795; active = well fitted inhibition curve with a large enough effect in the signal ratio in the repeat runs, not every such curve was filed as active; the % refers to the signal ratio). Put shortly: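 PR-UAS-bla HEK293T cells with beta-lactamase reporter under UAS control, in 2% charcoal-stripped FBS, treated with compounds plus 1 nM promegestone (R5020, final) for 16 hr at 37C. Read-out: FRET beta-lactamase substrate fluorescence after 2 hr at room temperature.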

Assay [8] is described as follows: qHTS assay to identify small molecule antagonists of the progesterone receptor (PR) signaling pathway - cell viability counter screen (AID 1346798; active = well fitted curve in the direction sought with a large enough effect in the repeat runs; an effect the other way counts as inactive or inconclusive; note: series mostly up to about 92 µM; nearly all actives have a fitted effect of over 50% in size). Put shortly:
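PR-UAS-bla HEK293T cells, 3,000/well in 2% charcoal-stripped FBS medium, dosed with compounds plus R5020 agonist and incubated 16 h at 37C. Viability then measured in the same wells by CellTiter-Glo luminescence after 30 min at RT.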

Assay [9] can be described thus: qHTS assay to identify small molecule agonists of the progesterone receptor (PR) signaling pathway - cell viability counter screen (AID 1346799). Note: nearly all actives have a fitted effect of over 45% in size. The gist of the method:
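Counter screen in the PR-UAS-bla HEK293T wells (2% charcoal-stripped FBS, 16 h compound exposure at 37 C) after the bla read. CellTiter-Glo added, 30 min at room temperature, luminescence read as cell viability.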

Assay [10] is described as follows: qHTS assay to identify small molecule antagonists of the TGF-beta/Smad signaling pathway - cell viability counter screen (AID 1346824; active = well fitted curve in the direction sought with a large enough effect in the repeat runs; an effect the other way counts as inactive or inconclusive; note: nearly all actives have a fitted effect of over 50% in size). Put shortly: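 SBE-bla HEK 293T cells, incubated overnight, then compound plus 0.25 ng/mL TGF-beta1 (stock added) for 5 hr at 37 C. Viability was read in the same wells by CellTiter-Glo luminescence after 30 min at room temperature.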

Assay [11] in a line: qHTS assay to identify small molecule agonists of the TGF-beta/Smad signaling pathway - cell viability counter screen (AID 1346829; active = well fitted curve in the direction sought with a large enough effect in the repeat runs; an effect the other way counts as inactive or inconclusive; note: top concentration of the series differs between compounds; nearly all actives have a fitted effect of over 45% in size). The gist of the method:
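CellTiter-Glo luminescence readout; SBE-bla HEK 293T cells, overnight plating, compound 5 hr at 37 C/5% CO2, then bla substrate 2 hr RT, then CellTiter-Glo 30 min RT.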

Assay [12] can be described thus: qHTS assay to identify small molecule agonists of the TGF-beta/Smad signaling pathway (AID 1346859; active = well fitted activation curve with a large enough effect in the signal ratio in the repeat runs, not every such curve was filed as active; the % refers to the signal ratio; note: series mostly up to about 77 µM). Put shortly:
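SBE-bla HEK293T cells plated overnight, then compound exposure for 5 h at 37 C. Beta-lactamase reporter read with LiveBLAzer B/G FRET substrate after 2 h at room temperature, fluorescence at 405 nm excitation, 460/530 nm emission.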

For assay [13], the target named is Thyrotropin-releasing hormone receptor (Homo sapiens) (UniProt P34981). Briefly: qHTS assay to identify small molecule antagonists of the thyrotropin-releasing hormone receptor (TRHR) signaling pathway (AID 1346877; active = well fitted inhibition curve with a large enough effect in the repeat runs, not every such curve was filed as active; note: series mostly up to about 51 µM). Put shortly:
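In this cell-based calcium flux format, HEK293 cells expressing TRHR received test compound for 5 min before the agonist TRH (1 nM final). Dye loading lasted 2 h at 37 °C.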

Assay [14] shares this target. As to the kind of experiment: qHTS assay to identify small molecule agonists of the thyrotropin-releasing hormone receptor (TRHR) signaling pathway (AID 1346891). Note: series mostly up to about 58 µM. Put shortly: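 HEK293 cells expressing TRHR plated 18 h at 37 C/5% CO2, calcium dye-loaded 2 h at 37 C, then compound added (agonist mode); kinetic calcium fluorescence read 3 min at 1 s intervals; 15 concentrations in triplicate.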

The nature of assay [15]: qHTS assay to identify small molecule agonists of the androgen receptor (AR) signaling pathway in the presence of an antagonist - cell viability counter screen (AID 1259379; active = well fitted curve in the direction sought with a large enough effect in the repeat runs; an effect the other way counts as inactive or inconclusive;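 note: MDA-kb2 human breast cancer cells carrying an MMTV luciferase reporter; series mostly up to about 92 µM; nearly all actives have a fitted effect of over 25% in size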). Put shortly:
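In MDA-kb2 cells (human breast carcinoma, MMTV-luciferase), compounds at 15 concentrations plus 3.0uM nilutamide; 16 hr, 37C, 0% CO2; CellTiter-Fluor fluorescence read for viability.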

The target in assay [16] is Androgen receptor (Homo sapiens) (UniProt P10275). As to the kind of experiment: qHTS assay to identify small molecule agonists of the androgen receptor (AR) signaling pathway in the presence of an antagonist (AID 1259381). Note: nearly all actives have a fitted effect of over 15% in size. Put shortly:
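Here, 15-concentration compound series were pin-transferred onto MDA-kb2 MMTV-luciferase cells already dosed with nilutamide (3.0uM final). After 16hr at 37C, ONE-Glo was added and luminescence read 30min later at room temperature.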

A short description of assay [17]: qHTS assay to identify small molecule antagonists of the estrogen receptor beta (ER-beta) signaling pathway - cell viability counter screen (AID 1259382; active = well fitted curve in the direction sought with a large enough effect in the repeat runs; an effect the other way counts as inactive or inconclusive; note: series mostly up to about 92 µM; nearly all actives have a fitted effect of over 55% in size). Put shortly:
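Tox21 10K library tested in qHTS format on ER-beta-bla HEK293T cells stimulated with 1nM E2; 16 hr treatment at 37C. Same-well CellTiter-Glo luminescence served as the cell viability measure.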

The target in assay [18] is Thyrotropin receptor (Homo sapiens) (UniProt P16473). As to the kind of experiment: qHTS assay to identify small molecule antagonists of the thyroid stimulating hormone receptor (TSHR) signaling pathway (AID 1259385). Note: nearly all actives have a fitted effect of over 20% in size. Put shortly: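 TSHR-HEK293 cells (800/well) plated 18 h, then compounds with Ro20-1724 and TSH at 1.5 ng/mL final, 30 min at room temperature. cAMP quantified by HTRF (cAMP-d2/anti-cAMP-cryptate, 1 h); 15 concentrations in triplicate.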

In assay [19] the target is Progesterone receptor (Homo sapiens) (UniProt P06401). Briefly: qHTS assay to identify small molecule agonists of the progesterone receptor (PR) signaling pathway (AID 1346784). Note: nearly all actives have a fitted effect of over 30% in size. Put shortly: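 PR-UAS-bla HEK 293T cells (beta-lactamase reporter under UAS) in 2% charcoal-stripped FBS, dosed with 23 nL compound after 6 hr, incubated 16hr at 37C. LiveBLAzer B/G FRET substrate added, fluorescence read after 2 hours.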

Assay [20] concerns the target Estrogen receptor (Homo sapiens) (UniProt P03372). As to the kind of experiment: qHTS assay to identify small molecule agonists of the estrogen receptor alpha (ER-alpha) signaling pathway in the presence of an antagonist (AID 1259383). Note: top concentration of the series differs between compounds; nearly all actives have a fitted effect of over 15% in size. Put shortly: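 In VM7Luc4E2 cells, 4,000 per well, compounds at 15 concentrations were co-incubated 22hr at 37C with 10.0nM final ICI-182,780. Luminescence from the stably transfected 4×ERE-luciferase reporter was recorded 30min after ONE-Glo addition.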

Progesterone receptor (Homo sapiens), sequence (P06401 whole entry, looked up): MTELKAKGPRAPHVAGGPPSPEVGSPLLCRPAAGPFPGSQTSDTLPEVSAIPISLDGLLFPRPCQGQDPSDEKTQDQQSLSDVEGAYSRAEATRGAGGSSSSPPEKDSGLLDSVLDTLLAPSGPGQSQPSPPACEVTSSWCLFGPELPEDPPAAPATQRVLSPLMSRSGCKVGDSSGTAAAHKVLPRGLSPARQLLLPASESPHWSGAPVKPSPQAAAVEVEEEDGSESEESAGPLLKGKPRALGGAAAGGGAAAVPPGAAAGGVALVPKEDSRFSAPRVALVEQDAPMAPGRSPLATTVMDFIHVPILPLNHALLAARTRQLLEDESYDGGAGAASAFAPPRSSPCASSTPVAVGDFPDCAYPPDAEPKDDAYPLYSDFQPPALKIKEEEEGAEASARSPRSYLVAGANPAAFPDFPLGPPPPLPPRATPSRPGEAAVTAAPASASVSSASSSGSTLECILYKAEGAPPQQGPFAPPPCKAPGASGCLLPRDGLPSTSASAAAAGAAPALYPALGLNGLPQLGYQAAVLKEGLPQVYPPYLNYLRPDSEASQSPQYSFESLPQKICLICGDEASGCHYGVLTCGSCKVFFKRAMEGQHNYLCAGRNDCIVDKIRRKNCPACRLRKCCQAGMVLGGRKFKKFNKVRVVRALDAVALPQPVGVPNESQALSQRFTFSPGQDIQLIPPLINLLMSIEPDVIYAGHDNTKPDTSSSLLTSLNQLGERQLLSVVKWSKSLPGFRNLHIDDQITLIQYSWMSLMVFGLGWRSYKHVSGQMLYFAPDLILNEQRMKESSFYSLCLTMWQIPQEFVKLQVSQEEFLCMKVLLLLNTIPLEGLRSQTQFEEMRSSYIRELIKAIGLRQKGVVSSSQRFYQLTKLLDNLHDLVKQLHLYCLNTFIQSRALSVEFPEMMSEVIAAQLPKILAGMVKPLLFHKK
Androgen receptor (Homo sapiens), sequence (P10275 whole entry, looked up): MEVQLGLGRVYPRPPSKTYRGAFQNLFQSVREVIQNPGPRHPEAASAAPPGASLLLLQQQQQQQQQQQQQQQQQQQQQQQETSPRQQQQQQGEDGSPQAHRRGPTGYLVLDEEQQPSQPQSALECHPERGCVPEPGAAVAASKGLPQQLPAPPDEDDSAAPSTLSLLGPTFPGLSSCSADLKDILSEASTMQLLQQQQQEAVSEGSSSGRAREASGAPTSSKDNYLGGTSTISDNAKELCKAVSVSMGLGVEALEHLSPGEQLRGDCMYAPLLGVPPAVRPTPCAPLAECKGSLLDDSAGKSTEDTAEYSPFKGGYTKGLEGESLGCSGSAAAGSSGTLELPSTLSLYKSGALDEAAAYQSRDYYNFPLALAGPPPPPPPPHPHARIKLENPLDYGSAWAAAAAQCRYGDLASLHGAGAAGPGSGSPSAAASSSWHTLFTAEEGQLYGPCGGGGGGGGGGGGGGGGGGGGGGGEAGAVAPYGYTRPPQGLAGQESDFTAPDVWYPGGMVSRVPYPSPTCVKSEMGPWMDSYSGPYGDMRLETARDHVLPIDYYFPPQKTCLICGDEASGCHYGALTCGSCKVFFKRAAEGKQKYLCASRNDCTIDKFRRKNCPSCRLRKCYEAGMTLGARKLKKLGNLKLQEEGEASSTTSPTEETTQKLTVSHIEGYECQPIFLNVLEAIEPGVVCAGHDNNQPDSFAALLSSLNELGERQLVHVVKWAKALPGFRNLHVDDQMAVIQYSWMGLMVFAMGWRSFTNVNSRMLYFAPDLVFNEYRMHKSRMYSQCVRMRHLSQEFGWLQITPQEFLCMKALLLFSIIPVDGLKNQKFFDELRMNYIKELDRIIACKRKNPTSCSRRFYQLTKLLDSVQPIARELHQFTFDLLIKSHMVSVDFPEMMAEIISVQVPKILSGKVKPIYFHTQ
Estrogen receptor beta (Homo sapiens), sequence (Q92731 whole entry, looked up): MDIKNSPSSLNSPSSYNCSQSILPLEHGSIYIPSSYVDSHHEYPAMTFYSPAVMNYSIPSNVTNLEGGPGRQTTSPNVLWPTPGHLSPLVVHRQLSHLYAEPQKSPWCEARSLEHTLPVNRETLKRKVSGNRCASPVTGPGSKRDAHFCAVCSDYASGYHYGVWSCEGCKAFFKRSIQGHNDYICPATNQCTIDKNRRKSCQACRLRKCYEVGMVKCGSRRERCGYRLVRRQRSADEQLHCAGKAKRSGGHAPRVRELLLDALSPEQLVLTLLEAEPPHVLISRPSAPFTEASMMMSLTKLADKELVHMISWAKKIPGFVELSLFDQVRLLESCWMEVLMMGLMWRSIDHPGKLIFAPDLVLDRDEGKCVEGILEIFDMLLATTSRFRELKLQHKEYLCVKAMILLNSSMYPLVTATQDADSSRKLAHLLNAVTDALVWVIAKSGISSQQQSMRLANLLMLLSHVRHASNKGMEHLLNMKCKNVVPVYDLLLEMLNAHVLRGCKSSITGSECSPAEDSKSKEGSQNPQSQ
Thyrotropin-releasing hormone receptor (Homo sapiens), sequence (P34981 whole entry, looked up): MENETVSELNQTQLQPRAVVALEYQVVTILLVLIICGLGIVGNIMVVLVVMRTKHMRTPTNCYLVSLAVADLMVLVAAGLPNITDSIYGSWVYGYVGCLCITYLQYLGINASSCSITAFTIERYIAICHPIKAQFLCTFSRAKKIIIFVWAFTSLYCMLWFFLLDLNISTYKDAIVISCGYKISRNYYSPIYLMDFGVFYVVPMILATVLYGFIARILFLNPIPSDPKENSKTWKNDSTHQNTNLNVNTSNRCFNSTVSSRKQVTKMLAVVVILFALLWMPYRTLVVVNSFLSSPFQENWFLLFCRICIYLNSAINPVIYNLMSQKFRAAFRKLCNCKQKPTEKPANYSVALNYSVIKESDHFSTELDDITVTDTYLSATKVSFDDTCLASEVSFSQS
Thyrotropin receptor (Homo sapiens), sequence (P16473 whole entry, looked up): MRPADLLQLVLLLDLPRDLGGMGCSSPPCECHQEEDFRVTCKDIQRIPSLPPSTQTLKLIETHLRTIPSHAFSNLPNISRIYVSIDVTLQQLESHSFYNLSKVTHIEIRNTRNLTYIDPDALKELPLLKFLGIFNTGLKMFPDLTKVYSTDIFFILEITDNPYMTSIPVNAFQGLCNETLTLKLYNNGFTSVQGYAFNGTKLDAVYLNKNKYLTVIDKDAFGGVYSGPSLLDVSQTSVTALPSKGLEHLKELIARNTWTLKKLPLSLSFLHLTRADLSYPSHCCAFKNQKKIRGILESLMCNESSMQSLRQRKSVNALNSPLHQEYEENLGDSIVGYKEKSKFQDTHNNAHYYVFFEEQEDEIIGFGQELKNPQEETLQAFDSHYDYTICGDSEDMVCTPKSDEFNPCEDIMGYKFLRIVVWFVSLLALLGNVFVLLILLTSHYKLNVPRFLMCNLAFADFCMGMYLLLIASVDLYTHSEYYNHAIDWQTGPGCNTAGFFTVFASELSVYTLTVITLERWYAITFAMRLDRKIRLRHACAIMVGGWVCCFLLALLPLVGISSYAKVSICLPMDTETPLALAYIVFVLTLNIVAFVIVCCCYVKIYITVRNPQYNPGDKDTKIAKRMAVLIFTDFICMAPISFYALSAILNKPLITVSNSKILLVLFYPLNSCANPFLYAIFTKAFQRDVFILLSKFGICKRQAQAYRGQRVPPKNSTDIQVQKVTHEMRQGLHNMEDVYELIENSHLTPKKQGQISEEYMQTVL
Estrogen receptor (Homo sapiens), sequence (P03372 whole entry, looked up): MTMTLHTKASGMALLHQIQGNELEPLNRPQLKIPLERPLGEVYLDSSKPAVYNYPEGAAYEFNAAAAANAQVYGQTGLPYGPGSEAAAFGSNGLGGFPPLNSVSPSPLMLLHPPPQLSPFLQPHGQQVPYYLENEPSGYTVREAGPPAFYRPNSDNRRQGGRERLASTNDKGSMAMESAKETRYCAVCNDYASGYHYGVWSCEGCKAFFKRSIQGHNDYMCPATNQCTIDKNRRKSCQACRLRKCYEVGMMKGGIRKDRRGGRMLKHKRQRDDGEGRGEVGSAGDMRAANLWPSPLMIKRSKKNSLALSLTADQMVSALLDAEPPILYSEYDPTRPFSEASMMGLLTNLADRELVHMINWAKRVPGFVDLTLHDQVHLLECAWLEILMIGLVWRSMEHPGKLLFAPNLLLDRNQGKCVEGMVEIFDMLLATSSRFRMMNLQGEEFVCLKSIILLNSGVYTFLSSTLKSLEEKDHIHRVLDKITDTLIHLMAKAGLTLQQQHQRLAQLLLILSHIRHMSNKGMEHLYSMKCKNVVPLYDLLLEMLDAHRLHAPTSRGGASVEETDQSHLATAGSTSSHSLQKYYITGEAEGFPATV

On to `O=C1CCCCCCCCCCCCCCO1`, for which the Potency result in assay [1], in assay [2], in [3], in assay [4], in assay [6] and in [7] was “inactive” in each case. The Potency result in [8], in assay [9] and in assay [14] was “inactive” each time. Besides, the outcome in assay [5], in [10], in [11], in assay [12] and in assay [13] was inactive.

Take `Cc1coc2ccccc2c1=O`: the Potency entry in assay [1], in [15], in assay [4], in [16], in assay [6] and in assay [19] was “inactive” in each case. The Potency result in [7], in assay [8], in [9] and in [14] was “inactive” in each case. For the same compound, the call in assay [17], in assay [5], in [18], in assay [10], in assay [11] and in assay [12] was inactive. In assay [13], the compound was classed as inactive.

Take `[O-][n+]1cccc(CO)c1`: the Potency result in assay [1], in [2], in assay [3], in assay [4], in assay [6] and in [19] was “inactive” in each case. The Potency entry in [7], in [8], in assay [9] and in [14] was “inactive” each time. For the same compound, the result in assay [20], in assay [18], in assay [10], in [11], in assay [12] and in [13] was inactive.

Turning to `Cc1cccc(C)c1NC(=O)CC12CCCN1CCC2`, the Potency result in assay [1], in assay [2], in assay [15], in [4], in [6] and in assay [7] was “inactive” each time. In addition, the Potency entry in [8], in assay [9] and in assay [14] was “inactive” in each case. The result in assay [17], in [20], in assay [5], in assay [18], in assay [10] and in [11] was inactive. For the same compound, the compound was called inactive in assay [12] and in [13].

Regarding `CC(=O)N[C@H]1[C@H]([C@H](O)[C@H](O)CO)OC(C(=O)O)=C[C@@H]1N=C(N)N`, the Potency result in assay [1], in [15], in assay [4], in assay [16], in assay [6] and in assay [19] was “inactive” each time. In addition, the Potency entry in assay [7], in assay [8], in assay [9] and in assay [14] was “inactive” in each case. Further, the outcome in assay [17], in assay [20], in assay [18], in assay [10], in [11] and in assay [12] was inactive. The compound was called inactive in assay [13].

On to `Nc1ccncc1N`, for which the Potency entry in [1], in [2], in assay [3], in assay [4], in assay [6] and in assay [19] was “inactive” in each case. The Potency entry in assay [7], in [8], in assay [9] and in [14] was “inactive” throughout. The call in assay [5], in assay [18], in assay [10], in assay [11] and in assay [12] was inactive.

For the compound `C=C[Si](OC(C)=O)(OC(C)=O)OC(C)=O`, in assay [1], the Potency was 30.6 µM (active). In addition, the Potency result in assay [15], in [4], in [16], in [6], in [7] and in assay [8] was “inactive” throughout. Further, the Potency entry in assay [9] and in [14] was “inactive” in each case. The outcome in [17], in assay [20], in assay [5], in assay [18], in assay [10] and in [11] was inactive. In addition, in assay [12], the compound was called inactive.

With `c1ccc2sc(SN3CCOCC3)nc2c1`, the Potency result in [1], in assay [2], in [3], in assay [4], in [6] and in [19] was “inactive” each time. The Potency result in assay [7], in assay [8], in assay [9] and in assay [14] was “inactive” in each case. In addition, the compound was called inactive in [17], in assay [5], in assay [18], in [10], in assay [11] and in assay [12]. Further, the result in assay [13] was inactive.

With `N[C@@H](CCC(=O)O)C(=O)O`, the Potency entry in [1], in assay [15], in assay [4], in [6], in [19] and in assay [7] was “inactive” throughout. Besides, the Potency entry in [8], in assay [9] and in assay [14] was “inactive” each time. Also, the call in assay [17], in assay [20], in assay [5], in assay [18], in assay [10] and in [11] was inactive. Further, the result in assay [12] and in [13] was inactive.

As for `CNC(=O)Nc1ccc(Cl)c(Cl)c1`, the Potency result in [1], in assay [3], in [16], in [6], in assay [19] and in assay [8] was “inactive” each time. The Potency result in [9] and in [14] was “inactive” in each case. Besides, the call in assay [17], in assay [20], in assay [5], in [18], in [10] and in assay [12] was inactive. In addition, the compound was called inactive in assay [13].

Consider `NO`, for which the Potency result in [1], in assay [2], in assay [15], in assay [4], in assay [6] and in [8] was “inactive” throughout. Further, the Potency result in assay [9] is “inactive”. Moreover, the compound was called inactive in assay [17], in assay [18], in [10] and in assay [12].
